# PubChem BioAssay (NCI)
# Several values for one entry are separate records, joined by “and”; a condition that tells them apart may be missing. Equal values may be shown once. The panel holds about 83,000 compounds, 20% with a hit somewhere; the sample as a whole holds those more often.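 The test compound was applied at a single concentration to cells in 96-well plates for 48 hours, and percent growth was recorded.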 Values without a mark were called inactive. Activity calls are given as the source filed them. The calls were made as follows: active = growth percent below 10; inactive = the rest.
# Tested on: MDA-MB-468 breast
# Test: NCI-60 one-dose screen, 48 h (100 = growth as untreated, 0 = no growth, -100 = all killed)
# Conditions: 10 µM unless noted
row,SMILES,growth
1,COc1ccc(/C=C2\CCC/C(=C\c3ccc(OC)c(OC)c3)C2=O)cc1OC,-16.6% (active)
2,Cc1ccc(CCCC(=O)O)c(C)c1,91.7%
3,COc1ccc(Cl)cc1NC(=O)c1cc2c(n1C)-c1nc(NC(=O)C(C)C)sc1CC2,88.5%
4,CC(=O)Nc1ccc(-n2c(O)c(/C=N/NC(=O)Cc3ccccc3Nc3c(Cl)cccc3Cl)sc2=S)cc1,94.2%
5,C=C(C)[C@@H]1CC[C@]2(C(N)=O)CC[C@]3(C)[C@H](CC[C@@H]4[C@@]5(C)C/C(=C/c6cccnc6)[C@H](O)C(C)(C)[C@@H]5CC[C@]43C)[C@@H]12,23.6% [100 µM]
6,COc1ccc(-c2nnc(COc3ccc(NC(=O)Nc4ccccc4)cc3F)o2)cc1,86.9%
7,N#Cc1nc(-c2ccc(F)cc2)oc1S(=O)(=O)N1CCCCC1,52.7%
8,COc1cc(/C=N/NC(=O)c2cnn3c2NC(c2ccccc2)C3)ccc1OC1CCCC1 (stereo not given),23.3%
9,Clc1ccc(/C=C2\CCCC3C2=Nc2ccccc2NC3c2ccc(Cl)cc2)cc1 (stereo not given),60%
10,Cc1ccc(C)c2c1SC1=NNC(Oc3ccc(Cl)cc3)=C(C#N)C(=N)N12,118%
11,O=C(O)c1ccc(-n2cc(/C=N/Nc3ccc(F)cc3)c(-c3cccc(C(F)(F)F)c3)n2)cc1,90.8%
12,CCOC(=O)C(C)(CSSCC(C)(NC(=O)c1ccc2ccccc2c1)C(=O)OCC)NC(=O)c1ccc2ccccc2c1 (stereo not given),109%
13,N#Cc1cnn(-c2nc3c(Cl)cccc3s2)c1N,85.3%
14,O=C(CCCCCC/C=C\c1csc(Br)n1)NO,84.9%
15,COCCCNC(=O)c1nnn2c1nc(N)c1cc(Cl)ccc12,88.6%
16,COc1ccc(C2CC(n3nnnc3-c3ccccc3)=NN2)cc1 (stereo not given),64.5%
17,CS(=O)(=O)Nc1cc(-c2ccc3ncnc(Nc4ccc(F)c(Cl)c4)c3c2)cnc1Cl,-43.3% (active)
18,Cc1ccc(/C=C/c2c(C(=O)/C=C/c3ccc(Cl)cc3)c(C)nc3ccccc23)cc1,-23.3% (active)
19,C=CC[N+]1(CC)CCN=C1CCCCCCCCCCCCCCCCC (stereo not given),-82.6% (active)
20,O/N=C1\c2ccccc2-c2ccc(F)cc21,9.23% (active)

row,SMILES,growth
1,NC(N)=N/N=C\c1cccc(OCc2ccccc2)c1,19.1%
2,CCCNc1nc2ccccc2c2c(=O)c3cccc(Cl)c3sc12,36.2%
3,CCCCOc1nc2cc(Cl)ccc2cc1/C=C/c1cc(/C=C/c2cc3ccc(Cl)cc3nc2OCCCC)n(-c2ccccc2)n1,92%
4,CCCCCC(=O)OCc1ccc(Cl)c(Cl)c1,123%
5,COC1=C(OC)C(=O)C=CC1=O,105%
6,Cc1ncc(C(=O)Nc2ccc(CN3CCN(C)CC3)c(C(F)(F)F)c2)cc1C#Cc1cnc(N)cc1C#N,68.2%
7,O=C1N=C(N2CCOCC2)S/C1=C\c1cn(-c2ccccc2)nc1-c1ccccc1,83.3%
8,O=C(CNc1nnc(-c2cccnc2SCc2ccccc2)s1)Nc1nc(Cl)cc(Cl)n1,112%
9,Cc1ccc(Nc2cc(N)nc(N)n2)cc1,92.2%
10,COC(=O)[C@]12CC[C@@H](C)[C@H](C)[C@@H]1C1=CC[C@@H]3[C@@]4(C)C[C@@H](O)OC[C@](C)(C=O)C4C(=O)C[C@@]3(C)[C@]1(C)CC2 (stereo not given in full),-0.84% (active)
11,O=C(O)c1cccc(S(=O)(=O)c2ccccc2)c1,94.7%
12,CCC(C)(O)CCC(C)(O)CC (stereo not given),106%
13,O=c1c2cc(F)cc(Cl)c2sc2c(NCCCNCCO)nc3ccccc3c12,78.2%
14,O=C(O)C1C2CCC1C(O)C2 (stereo not given),97.7% and 110%
15,C=C1SC(=Nc2c(C)cccc2C)N(c2nc(Cl)nc(Cl)n2)C12CCCCC2,101%
16,CCC/C=C(\C)C(C)(C#N)C(=O)OCC (stereo not given),102%
17,CCC(C)CC(C)C(=O)c1c(O)ccn(OC)c1=O (stereo not given),69.4%
18,COc1ccc(NC2=C(Br)C(=O)C(C)=C(C)C2=O)cc1OC,-66.6% (active)
19,COc1ccc(Cc2nc3cc(OC)c(OC)cc3c(=O)[nH]2)cc1,56%
20,O=C(N/N=C/c1c[nH]c2ccccc12)c1cc(-c2ccccc2)on1,94.9%
